Common to all, as to assay: NCI-60 one-dose screen, 48 h (100 = growth as untreated, 0 = no growth, -100 = all killed)
What all share (settings): 10 µM unless noted

In assay [1] the test system is RPMI-8226 leukemia.
Assay [2] concerns OVCAR-8 ovarian.
Assay [3] deals with OVCAR-5 ovarian.
In assay [4] the test system is OVCAR-4 ovarian.
In assay [5] the test system is SK-OV-3 ovarian.
Assay [6] has as its system IGROV1 ovarian.
In assay [7] the test system is OVCAR-3 ovarian.
The subject of assay [8] is HS 578T breast.
Assay [9] relates to NCI/ADR-RES ovarian.
The test system of assay [10] is T-47D breast.
Assay [11] has as its system MDA-MB-435 melanoma.
The test system of assay [12] is SW-620 colon.
The test system of assay [13] is MCF7 breast.
Assay [14] relates to HCT-116 colon.
For assay [15], the system named is HCC-2998 colon.
Assay [16] relates to KM12 colon.
The test system of assay [17] is BT-549 breast.

Compounds without any hit were thinned out: in the full panel of roughly 83,000, 20% have a hit.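 Note: values are percent growth. 100 is the growth of untreated cells, values between 100 and 0 indicate rising inhibition; between -100 and 0 indicates cell death.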 Unmarked numbers belong to inactive results. The source made the active and inactive calls. The calls were made as follows: active = growth percent below 10; inactive = the rest.

Consider `C[N+]1(CCc2ccccc2)CCC(CCC2CC[N+](C)(CCc3ccccc3)CC2)CC1` (stereo not drawn), for which the growth in assay [1] is 126%; in assay [2], 97%; in assay [3], 104%; in assay [4] it was 103%; in assay [5] it was 107%; in [6], 105%. The growth in assay [7] is 107%; in assay [8], 103%; in assay [9] it was 105%; in assay [10], 102%; in [11] it was 104%; in [12], 98.8%. The growth is 98.6% in assay [13], 95.1% in [14], 101% in assay [15] and 111% in [16].

In the case of `Cc1c(C(N)=O)sc2ncn(CC(=O)Nc3ccc(Cl)cc3)c(=O)c12`, the growth in [1] is 101%; in [2] it was 105%; in assay [3], 85.5%; in [4], 110%; in assay [5], 106%; in assay [6] it was 533%. The growth in [7] was 122%; in assay [8], 139%; in assay [9], 102%; in [10] it was 102%; in assay [11], 106%; in assay [12], 106%. Moreover, the growth in assay [13] was 108%; in [14] it was 105%; in assay [15] it was 118%; in [16], 117%.

As to `CCOC(=O)C1=C(COCCN)NC(C)=C(C(=O)OC)C1c1ccccc1Cl` (stereo not drawn), the growth in [1] was 45.9%; in assay [2], 82%; in assay [3], 74.7%; in [4], 78.9%; in assay [5], 94.2%; in assay [6], 73.6%. Moreover, the growth in [7] is 68.5%; in [8], 80.3%; in assay [9] it was 80%; in assay [10] it was 51.7%; in [17] it was 86.5%; in assay [11], 68.7%. For the same molecule, the growth in [12] was 53.4%; in assay [14] it was 45.9%; in assay [15], 3.32% (active); in assay [16], 68.9%.

As to `C[n+]1c2ccccc2c(NC2CCNCC2)c2[nH]c3ccccc3c21`, the growth in assay [1] was -40.8% (active); in assay [2], 15.2%; in assay [3] it was 36.3%; in assay [4] it was 4.1% (active); in [5] it was -0.545% (active); in assay [6], -20.9% (active). In addition, the growth in [7] is -1.97% (active); in assay [8] it was -38% (active); in assay [9], 96.5%; in [10], -9.19% (active); in [11], 30.9%; in assay [12], 16.1%. For the same molecule, the growth in assay [13] is 1.07% (active); in assay [14], 4.09% (active); in assay [15], -7.7% (active); in assay [16], -11.4% (active).

`CN(C)c1nc(-c2ccco2)n2nc(-c3ccco3)cc2n1`: the growth in [1] was 65.1%; in [2] it was 92.8%; in [3], 108%; in [4], 80.1%; in assay [5] it was 98.7%; in assay [6], 72.4%. The growth in assay [7] is 92.9%; in [8], 78.1%; in assay [9], 90.7%; in [10], 38%; in assay [17], 94.3%; in assay [12], 93.4%. The growth in [13] is 28.3%; in assay [14], 91.6%; in [15], 88.5%; in assay [16] it was 61.3%.

Take `CN=C(NC)N/N=C(C)\C=N\NC(=NC)NC`: the growth is 127% in assay [1]; 102% in assay [2]; 116% in assay [3]; 112% in assay [4]; 101% in assay [5]; 112% in [6]. Besides, the growth in assay [7] is 107%; in [8] it was 102%; in assay [9], 107%; in assay [10], 109%; in assay [11] it was 104%; in assay [12] it was 99.5%. Further, the growth in [13] was 104%; in assay [14] it was 105%; in assay [15], 110%; in assay [16] it was 104%.

For the molecule `N=c1ccn2c(n1)O[C@@H]1[C@@H](O)[C@H](CO)O[C@@H]12`, the growth in assay [1] was 94.4%; in [2] it was 25.7%; in assay [3] it was 81%; in assay [4] it was 76.7%; in assay [5], 61.7%; in [6], 71.4%. In addition, the growth in [7] is 87.5%; in assay [8] it was 99%; in assay [9], 41.6%; in [10], 92.7%; in assay [17] it was 83.5%; in [11], 57.1%. In addition, the growth in [12] was 66.5%; in [14], 37.4%; in assay [15] it was 50.2%; in [16], 77.4%.

Regarding `CCCn1cnc2c1c(=O)n(CCCCC(C)=O)c(=O)n2C`, the growth in assay [1] is 101%; in assay [2], 98.3%; in [3] it was 110%; in assay [4], 97.1%; in assay [5], 95.1%; in assay [6], 97.6%. For the same molecule, the growth in assay [7] is 115%; in [8], 104%; in [9] it was 108%; in assay [10], 99%; in assay [11], 117%; in assay [12] it was 97.7%. Moreover, the growth is 92.6% in [13], 96.8% in assay [14], 100% in assay [15] and 114% in assay [16].

As for `O=C(/C=C/c1cccnc1)/C=C/c1cccnc1`, the growth is -61.1% (active) in assay [1]; -25.2% (active) in assay [2]; -21.7% (active) in [3]; 20.9% in assay [4]; 31% in [5]; -89.3% (active) in [6]. Further, the growth in assay [7] was -40.9% (active); in assay [8], -16% (active); in [9] it was 32.2%; in assay [10], -2.05% (active); in assay [11], -28.9% (active); in [12], -68.6% (active). Besides, the growth in assay [13] is -39.4% (active); in [14], -92.7% (active); in [15], -70.6% (active); in [16] it was -85.1% (active).

Take `C=CCOc1ccc2c(c1)CC[C@@H]1[C@@H]2CC[C@@]2(C)[C@H]1CC[C@]2(C)O`: the growth in assay [1] was 51.8%; in assay [2], 66.4%; in [3], 75.3%; in assay [4], 89.4%; in assay [5], 93.9%; in assay [6], 104%. In addition, the growth was 111% in assay [7]; 93% in [8]; 90.5% in assay [9]; 79.9% in assay [10]; 86.9% in assay [11]; 64.3% in assay [12]. Besides, the growth in assay [13] was 117%; in assay [14], 94.4%; in [15], 94.8%; in assay [16] it was 58.2%.

In the case of `Cc1scc2c1N(C(=O)CN1CCN(C)CC1)c1ccccc1NC2=O`, the growth in assay [1] is 113%; in assay [2] it was 102%; in [3] it was 118%; in [4] it was 101%; in assay [5] it was 105%; in assay [6], 108%. Also, the growth was 108% in assay [7]; 112% in assay [8]; 108% in assay [9]; 102% in [10]; 110% in [17]; 110% in assay [11]. In addition, the growth in assay [12] is 112%; in assay [14] it was 111%; in [15], 103%; in [16], 113%.

Regarding `COc1cc(C2CC(=O)Nc3c2cc(Br)c2ccccc32)cc(Br)c1OC` (stereo not drawn), the growth in [1] was 43.3%; in [2] it was 31.7%; in [3], 76.2%; in [4] it was -64.2% (active); in assay [5], -15.1% (active); in [6], 26.7%. The growth was -13% (active) in assay [7]; 39.6% in [8]; 6.65% (active) in assay [9]; 4.99% (active) in assay [10]; 60.7% in assay [17]; -29.6% (active) in assay [11]. Besides, the growth is 17.6% in [12], -5.31% (active) in [14], 90.9% in [15] and 6.63% (active) in assay [16].

Take `Cc1cc(C)n(C(=O)c2nn(-c3ccc(Cl)cc3)cc2O)n1`: the growth in assay [1] was -0.413% (active); in assay [2], 26.3%; in [3] it was 64.1%; in [4], 67.7%; in assay [5], 87.5%; in assay [6] it was 25.3%. The growth was 50.9% in [7]; 7.1% (active) in [8]; 22.6% in [9]; 46.3% in [10]; 32.1% in [11]; 81.4% in [12]. The growth in [13] is 81%; in assay [14], 8.59% (active); in assay [15], 82.8%; in assay [16] it was 36.3%.

For the molecule `CCCCCCC(C)(O)c1ccccc1` (stereo not drawn), the growth in assay [1] is 107%; in assay [2], 115%; in assay [3] it was 98.5%; in assay [4], 110%; in assay [5], 103%; in assay [6], 122%. In addition, the growth in assay [7] was 117%; in assay [8], 117%; in assay [9] it was 101%; in assay [10], 101%; in assay [11], 106%; in assay [12], 107%. Further, the growth in [13] is 97.4%; in assay [14] it was 109%; in [15], 102%; in [16] it was 107%.

For the molecule `O=[N+]([O-])c1cnc(Sc2ccncn2)c([N+](=O)[O-])c1`, the growth in [1] was 67.4%; in assay [2], 97.3%; in [3], 102%; in assay [4], 97.8%; in assay [5], 97.2%; in [6], 117%. Moreover, the growth in [7] is 55.1%; in assay [8], 97.8%; in assay [9] it was 107%; in [10], -31.7% (active); in assay [11], 91.1%; in [12], 26.4%. Also, the growth in assay [13] is 56.1%; in [14], -59% (active); in [15], 102%; in assay [16], 107%.

For the molecule `COc1cc(/C=C/c2nnc(-c3cc(-c4ccccc4)n[nH]3)o2)cc(OC)c1OC`, the growth was 83% in [1]; 80.8% in [2]; 101% in [3]; 100% in assay [4]; 88.7% in [5]; 110% in assay [6]. The growth was 107% in [7]; 99.7% in assay [8]; 86.7% in assay [9]; 73.2% in assay [10]; 112% in assay [17]; 102% in assay [11]. Also, the growth in assay [12] was 115%; in assay [14], 119%; in assay [15], 98.3%; in assay [16] it was 103%.

Take `CN1C(=O)C(=Cc2cn(Cc3ccccc3)c3ccc(Br)cc23)C(=O)N(C)C1=O`: the growth in assay [1] is 92.6%; in assay [2], 97.9%; in [3], 14%; in [4], 107%; in assay [5] it was 90.4%; in assay [6], 97.3%. In addition, the growth is 103% in assay [7]; 113% in assay [8]; 96.9% in assay [9]; 83.7% in assay [10]; 102% in assay [17]; 102% in [11]. In addition, the growth was 108% in [12], 101% in [14], 107% in assay [15] and 102% in assay [16].

In the case of `COC(=O)CC1=C(C)/C(=C/c2[nH]c(-c3ccc[nH]3)cc2OC)N=C1C`, the growth was -55.3% (active) in assay [1]; 6.58% (active) in assay [2]; 18.7% in assay [3]; 10.5% in [4]; 20.2% in assay [5]; 11.3% in assay [6]. Further, the growth in assay [7] was -17.7% (active); in assay [8] it was -14.9% (active); in assay [9], 5.14% (active); in assay [10], 0.172% (active); in assay [11], -4.71% (active); in assay [12] it was 4.66% (active). Also, the growth is -3.82% (active) in assay [13], -33.6% (active) in assay [14], 11.3% in assay [15] and 10.2% in [16].

Source of the values: PubChem BioAssay (NCI).
